According to PubChem BioAssay AID618 (Sanford-Burnham Center for Chemical Genomics, 2007):
Hit rate of the full screen: of about 87,000 compounds, about 540 (0.62%) were called active. How the calls were made is not given here. For the sample, actives were picked, then their nearest neighbours and some compounds at random. Measured potencies and affinities stand elsewhere.

Assay: inhibitors of MT1-MMP promoter transcription, cell-based, luciferase reporter, luminescence (AID 618);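 further: actives suppress MT1-MMP promoter-driven transcription so potencies describe inhibitors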
Settings: MT1-MMP promoter luciferase reporter cells

Row | Structure (SMILES) | outcome
1 | COCCn1c(C)cc(C(=O)CSc2ncn[nH]2)c1C | inactive
2 | O=C(O)CN1C(=O)Nc2ccc(Br)cc2C1c1ccccc1 (stereo unspecified) | inactive
3 | COc1ccc(-c2c(C)n([O-])c3c([n+]2=O)CCCC3)cc1 | inactive
4 | c1ccc2sc(-c3ccc4c(c3)OCO4)nc2c1 | inactive
5 | COc1ccccc1-c1nnc(SCC(=O)O)n1C | inactive
6 | Nc1ccnc(C(F)(F)F)c1C(=O)c1ccccc1 | inactive
7 | COc1ccc(CCn2c(-n3nc(C)cc3C)nc3c2c(=O)[nH]c(=O)n3C)cc1 | active
8 | Cc1ccc(NC(=O)c2cc(C)on2)cc1 | inactive
9 | COc1ccc(N(C)S(=O)(=O)c2ccc3c(c2)oc(=O)n3C)cc1 | inactive
10 | COCCCNC(=O)c1ccc2c(c1)OCO2 | inactive
11 | CC(=O)N(Cc1ccc(F)cc1)C1=C(NCc2ccccc2)C(=O)c2ccccc2C1=O | active
12 | O=C(O)CSc1nnc(-c2ccc3c(c2)OCO3)o1 | inactive
13 | COc1ccccc1N1CCN(C(=O)CSc2nc(-c3ccco3)cc(C(F)(F)F)n2)CC1 | inactive
14 | CC1(C)CC(=O)C2=C(C1)OC1=C(C(=O)CC(C)(C)C1)C2c1ccc(O)cc1O | active
15 | NC1=NC2(CCC(c3ccccc3)CC2)n2c(nc3ccccc32)N1 (stereo unspecified) | inactive
16 | O=S(=O)(/N=C(\c1ccccc1)N1CCOCC1)c1cccs1 | inactive
17 | CCN(CC)c1ccc2cc(-c3nnc(-c4ccccc4)o3)c(=O)oc2c1 | inactive
18 | c1ccc(-c2noc(-c3ccc4c(c3)OCO4)n2)nc1 | active
19 | O=C(Nc1ccccc1C(=O)NCCCn1ccnc1)c1ccc(Cl)cc1Cl | inactive
20 | Cc1cc(C(F)(F)F)n2ncc(-c3ccc(F)cc3)c2n1 | inactive
21 | C/C(=C\C(=O)c1cccnc1)Nc1ccc(C(=O)O)cc1 | inactive
22 | Cc1ccc(-c2c(C(=O)N3CCOCC3)oc(=O)c3ccccc23)cc1 | inactive
23 | Cc1cc(C(=O)NCCCN2CCN(C3CCCCC3)CC2)n(-c2ccccc2)n1 | inactive
24 | Cc1ccc(-c2nc(-c3ccccn3)no2)cc1Cl | active

Row | Structure (SMILES) | outcome
25 | CCOC(=O)c1ccc(N2C(=O)CC(N3CCC(C(N)=O)(N4CCCCC4)CC3)C2=O)cc1 (stereo unspecified) | inactive
26 | COc1cccc(-c2ccc(C#N)c(OC(=O)c3ccc(Cl)cc3)n2)c1 | inactive
27 | COc1cccc(-c2nc(-c3ccccn3)no2)c1OC | inactive
28 | CCOc1ccccc1-c1nnc(SCC(=O)Nc2ccccc2)o1 | inactive
29 | COc1ccc(-c2nn(-c3ccccc3)cc2C(=O)N2CCOCC2)cc1 | inactive
30 | Cc1ccc(C(=O)Nc2ccc(CC(=O)O)cc2)o1 | inactive
31 | CC(CC(=O)O)CC(=O)Nc1ccccc1C(=O)O (stereo unspecified) | inactive
32 | Fc1ccc(-c2cc(C(F)(F)F)nc(N3CCCCC3)n2)cc1 | inactive
33 | CCOc1ccc(C2=Nn3c(nnc3-c3ccccc3OC)SC2)cc1 | active
34 | O=C(NCC(c1cccnc1)N1CCOCC1)c1ccc2c(c1)OCO2 (stereo unspecified) | inactive
35 | O=C(CC(=O)Nc1ccccn1)Nc1ccccn1 | inactive
36 | COc1cccc(C2CC(=O)Nc3cc4c(cc32)OCCO4)c1OC(C)C (stereo unspecified) | inactive
37 | O=c1c(Cl)c(NCCCO)cnn1-c1nc2ccccc2[nH]1 | inactive
38 | N=c1cc(C2(O)CCCCC2)n2c(nc3ccccc32)s1 | active
39 | CCOc1ccc(C2Oc3nc(SC)nnc3-c3ccccc3N2C(C)=O)cc1OC (stereo unspecified) | inactive
40 | O=C(N1CCCC1)N1CCN(c2ncnc3c(-c4ccc(Cl)cc4)nsc23)CC1 | inactive
41 | O=C(/C=C\Nc1cccc(F)c1)c1ccc2c(c1)OCO2 | inactive
42 | Cc1csc2nc(CSc3ccc(Cl)cc3)cn12 | inactive
43 | CN1CCN(/C=N/c2sc3c(c2C#N)CCCCC3)CC1 | inactive
44 | Cc1cc(NCCCn2ccnc2)n2nc(C)c(-c3ccc(Cl)cc3)c2n1 | inactive
45 | Cc1ccc(C)c(N2CCN(C(=O)c3ccc(CS(=O)(=O)c4ccccc4C)o3)CC2)c1 | inactive
46 | COC(=O)CSc1nnc(-c2ccncc2)o1 | inactive
47 | CCN(CC)C(=O)CSc1nnc(-c2ccccn2)n1-c1ccc(C)c(C)c1 | inactive
48 | O=C(Nc1nc2ccccc2[nH]1)C1CCCO1 (stereo unspecified) | inactive

Row | Structure (SMILES) | outcome
49 | Cn1c(SCc2ccon2)nc2ccccc2c1=O | inactive
50 | O=C1CC(c2ccc3c(c2)OCO3)Sc2nc3ccccc3n21 (stereo unspecified) | active
51 | CSc1ccccc1NC(=O)c1ccccc1N(C)S(C)(=O)=O | inactive
52 | Cc1ccc(-c2noc(-c3cccs3)n2)cc1 | inactive
53 | CCOc1nc(NC2CCCCC2)nc(NC(C)(C)C)n1 | inactive
54 | COc1cc(-c2nc(-c3cccc(C)c3)no2)cc(OC)c1OC | inactive
55 | Cc1ccc(O)c(N=CC2=C(O)c3ccccc3C2=O)c1 | inactive
56 | Nc1nc(-c2nc3ccccc3[nH]2)cs1 | inactive
57 | Cn1c(=O)c2c(nc(NCc3ccccc3)n2Cc2ccc(F)cc2)n(C)c1=O | inactive
58 | CC(=Nc1ccccc1)C1=C(O)CSC1=O | inactive
59 | NC(=O)c1ccccc1-c1nc(-c2ccccc2)no1 | inactive
60 | C/C=C/COC(=O)c1[nH]c2c(c1C)C(=O)CC(c1ccco1)C2 (stereo unspecified) | active
61 | COc1ccc(NC(=O)c2cnc3sccn3c2=O)cc1 | inactive
62 | CN(C(=O)c1ccno1)c1nnc(-c2cnccn2)s1 | inactive
63 | CC(C)c1ccc(OCc2nc(-c3ccccn3)no2)c(Br)c1 | inactive
64 | CCOC(=O)CNC(=O)C(CC(C)C)NC(=O)C1CCCCC1 (stereo unspecified) | inactive
65 | C=CCN1CC(c2nc3ccccc3n2Cc2cccc3ccccc23)CC1=O (stereo unspecified) | inactive
66 | COc1ccc(NC(=O)/C(Cl)=C(/Cl)S(=O)(=O)Cc2ccccc2)cn1 | active
67 | Cc1cnc(C(=O)Nc2ccc(N3CCOCC3)cc2)cn1 | inactive
68 | CCOc1ccc(-c2nc(-c3ccncc3)no2)cc1OCC | inactive
69 | O=C(Nc1ccc(NC(=O)c2ccco2)nc1)c1cccnc1 | inactive
70 | COc1ccc(-c2nc3n(c2Br)CCC3)cc1 | inactive
71 | CC(=O)Nc1cc(-c2ccc(Cl)cc2)nn1-c1ccccc1 | inactive
